Experiment [1] is described as follows: AP1 Signaling Pathway (AID 357; active = well fitted curve in either direction with a large enough effect, not every such curve was filed as active; also: % is scaled to controls: 0 for no effect and ±100 for the full control effect). Particulars: ME-180 AP-1-bla reporter, EGF-induced, beta-lactamase ratio, 5 h; at 38 µM (top of the series). In outline:
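ME-180 cells with beta-lactamase reporter under AP-1 response element, stimulated with EC50 EGF; compounds tested in titration series, 5 h at 37 °C. CCF4 substrate added 2.5 h at room temperature; 460/530 nm emission ratio gave %activity and AC50.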

The nature of experiment [2]: NFAT Signaling Pathway (AID 444; active = well fitted curve in either direction with a large enough effect, not every such curve was filed as active;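 also: carbachol stimulus at about its EC50 of 1 µM final; % is scaled to controls: 0 for no effect and ±100 for the full control effect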). Particulars: Jurkat NFAT-bla M1, carbachol, beta-lactamase ratio, 5 h; at 38 µM (top of the series). The gist of the method: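 Jurkat cells carrying an NFAT-driven β-lactamase reporter and co-transfected muscarinic M1 receptor were treated with compound plus carbachol (1 uM final, an EC50 level) for 5 h at 37 °C. CCF4 loading followed for 1 h at RT; 460/530 nm ratio gave %activity.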

Experiment [3] is described as follows: Stat Signaling Pathway (AID 446; active = well fitted curve in either direction with a large enough effect, not every such curve was filed as active;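 also: ME-180 cervical cancer cells given 40 pM IL-6 alongside compound; SIE-controlled beta-lactamase reporter measured as 460/530 nm FRET emission ratio; % is scaled to controls: 0 for no effect and ±100 for the full control effect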). The following applies: ME-180 (cervical carcinoma) SIE beta-lactamase reporter, IL-6 stimulated, 5 h; at 38 µM (top of the series). In outline:
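Overnight-plated ME-180 cells bearing a STAT Inducible Element beta-lactamase reporter; 5 h co-exposure to compound and 40 pM IL-6; values normalized to 300 pM IL-6 and 125 nM JAK inhibitor controls.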

Experiment [4] deals with Glucocorticoid receptor (Homo sapiens) (UniProt P04150). Put plainly: GR-GFP Redistribution (AID 450;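 active = compounds whose dose series gives a full or clear partial fitted curve of increased nuclear translocation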; also: potency is read from the fitted curve at half-maximal effect). The following applies: U2OS GR-GFP nuclear translocation, laser cytometry, 2 h.
Sequence of Glucocorticoid receptor (Homo sapiens) (P04150 whole entry, looked up): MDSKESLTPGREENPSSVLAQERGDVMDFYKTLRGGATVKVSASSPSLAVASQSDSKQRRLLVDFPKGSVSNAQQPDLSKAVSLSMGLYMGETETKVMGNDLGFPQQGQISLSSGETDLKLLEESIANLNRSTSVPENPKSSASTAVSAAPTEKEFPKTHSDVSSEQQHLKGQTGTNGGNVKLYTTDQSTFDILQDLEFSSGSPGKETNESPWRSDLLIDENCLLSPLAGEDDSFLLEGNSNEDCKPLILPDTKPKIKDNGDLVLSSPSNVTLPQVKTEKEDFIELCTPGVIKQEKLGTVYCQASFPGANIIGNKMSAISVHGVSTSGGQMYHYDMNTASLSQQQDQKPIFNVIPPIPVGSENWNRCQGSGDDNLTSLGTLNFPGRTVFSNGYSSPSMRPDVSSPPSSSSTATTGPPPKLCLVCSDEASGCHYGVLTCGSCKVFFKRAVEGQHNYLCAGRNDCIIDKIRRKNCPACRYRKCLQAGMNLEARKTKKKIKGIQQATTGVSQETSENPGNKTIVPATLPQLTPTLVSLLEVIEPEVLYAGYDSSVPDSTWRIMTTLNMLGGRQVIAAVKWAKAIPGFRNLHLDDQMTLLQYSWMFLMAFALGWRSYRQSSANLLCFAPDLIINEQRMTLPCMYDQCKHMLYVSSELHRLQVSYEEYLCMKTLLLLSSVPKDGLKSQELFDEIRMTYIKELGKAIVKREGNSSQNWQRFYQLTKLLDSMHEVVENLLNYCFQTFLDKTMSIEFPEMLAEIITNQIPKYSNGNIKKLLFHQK
Experiment [5] shares this target. Description: GR-EFC Redistribution (AID 451; calls by dose curve; also: potency is read from the fitted curve at half-maximal effect). The following applies: CHO-K1 GR-EFC translocation, beta-gal luminescence, 2 h. In outline:
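CHO-K1 cells stably expressing nuclear-localized β-gal enzyme acceptor and GR fused C-terminally to the enzyme donor fragment; ligand-driven nuclear translocation restores β-gal by complementation. Compounds titrated up to 46 uM final, 2 h at 37 °C; luminescence read.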

Experiment [6] addresses 3',5'-cyclic-AMP phosphodiesterase 4B (Homo sapiens) (UniProt Q07343). Description: qHTS Assay for Inhibitors of PDE-IV (AID 607; active = well fitted activation curve with a large enough effect in the main read-out, with a control signal flat, not every such curve was filed as active; also: % of control where 0% means no effect). In outline: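 Live HEK293 cells with a modified cyclic nucleotide-gated (CNG) channel report intracellular cAMP via membrane-potential dye fluorescence (ex 535/em 590 nm). Endogenous PDE-IV was targeted. Compounds were tested at up to 22.9 uM final; RO 20-1724 100 uM served as control.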
A general note: qHTS replaces the single test concentration by a dilution series.

Experiment [7] deals with Cytochrome P450 3A4 (Homo sapiens) (UniProt P08684). Description: qHTS Assay for Activators of Cytochrome P450 3A4 (AID 885). Also: nearly all actives have a fitted effect of over 65% in size. The gist of the method:
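Using 20nM recombinant human CYP3A4 in potassium phosphate (200mM), substrate Luciferin-PPXE at 25uM, luminescent luciferin detection followed a 60-min RT NADPH reaction; data scaled to 57 uM ketoconazole.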

A short description of experiment [8]: qHTS Assay for Identification of Small Molecule Antagonists for Thrombopoietin (TPO) Signaling Pathway (AID 918). Also: potency is read from the fitted curve at half-maximal effect; nearly all actives have a fitted effect of over 60% in size. The following applies: TPO-dependent cell signaling reporter, antagonist mode. The gist of the method: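 Luminescence read-out: GPIIb-promoter luciferase in Ba/F3 cells carrying human TPO receptor. Compounds added with 26 pM TPO (EC50), 24 hrs, 37 C, 5% CO2; cells deprived of IL-3 overnight beforehand. Inhibition of signal scored.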

The target in experiment [9] is Muscarinic acetylcholine receptor M1 (Rattus norvegicus) (UniProt P08482). Description: qHTS Assay for Antagonists of Acetylcholine Muscarinic M1 Receptor: Kinetic Measurement of Intracellular Calcium Response (AID 943).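 Also: Fluo-4 calcium signal as peak divided by basal fluorescence over 4 min; nearly all actives have a fitted effect of over 75% in size.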 In outline:
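Read-out: peak over basal Fluo-4 fluorescence, kinetic at 1 Hz for 4 min after EC80 carbachol (100 nM final). Rat M1-CHO cells, dye loaded 1 h at 37C, compound added 10 min before agonist.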

Experiment [10] has the same target. Put plainly: qHTS Assay for Antagonists of Acetylcholine Muscarinic M1 Receptor: Measurement of IP-One Response (AID 944). Also: nearly all actives have a fitted effect of over 75% in size. The gist of the method:
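Read-out: HTRF competition between d2-IP1 and Eu-cryptate anti-IP1 antibody, emission 620 and 665 nm. Stimulus was carbachol, EC80 (200 nM), for 30 min in M1-CHO cells (rat receptor), after 10 min compound pre-treatment.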

The target in experiment [11] is Pyruvate kinase PKM (Homo sapiens) (UniProt P14618). Description: qHTS Assay for Activators of Human Muscle Pyruvate Kinase (AID 954; active = well fitted curve in the direction sought with a large enough effect, not every such curve was filed as active;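 also: 0% = uninhibited enzyme and -100% = no enzyme or full thiadiazolimine inhibition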). The gist of the method:
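Screening used highly purified human pyruvate kinase M2 under submaximal activity, with PEP at its Km and ADP below Km. After an hour at room temperature, ATP was read by luciferase luminescence.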

For experiment [12], the target named is Pyruvate kinase (Leishmania mexicana) (UniProt Q27686). Description: qHTS Validation Assay for Activators of Leishmania Mexicana Pyruvate Kinase (AID 959). In outline:
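Eight-point qHTS titrations in triplicate, data normalized to DMSO neutral control. Reaction: 0.2 nM LmPYK E451W mutant, 0.5 mM PEP, 0.1 mM ADP, 7 mM MgCl2, pH 7.2, one hour at room temperature; luminescent ATP detection.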

Experiment [13] addresses Alpha-galactosidase A (Homo sapiens) (UniProt P06280). Put plainly: Counterscreen for Glucocerebrosidase Inhibitors: qHTS Assay for Human alpha-Galactosidase at pH 4.5 (AID 992). Also: 0% is about no effect. In outline: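 Each compound is preincubated briefly with 2 nM enzyme before substrate addition (80 uM); plates then sit 20 min at ambient temperature, are quenched with 1M NaOH/1M glycine, and read fluorometrically.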
For orientation: A counterscreen serves to expose hits that act by an unwanted route or on another target.

In experiment [14] the target is alpha-glucosidase (Oryza sativa, rice) (UniProt Q653V4). Description: Counterscreen for Glucocerebrosidase Inhibitors: qHTS Assay for Rice alpha-Glucosidase at pH 5.0 (AID 997).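 Also: 0% = full activity with enzyme and -100% = basal without enzyme.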 The gist of the method:
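Endpoint fluorogenic assay at pH 5.0: compounds (0.7 nM to 77 uM) titrated against 4 nM rice enzyme and 400 uM 4-MU-alpha-glucoside for 20 min at room temperature; NaOH/glycine stop, read ex 365/em 440 nm, Hill-fitted AC50.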

Experiment [15] can be described thus: qHTS Assay for Lipid Storage Modulators (AID 1519; calls by dose curve). Particulars: Drosophila S3 cells, BODIPY lipid droplet/cell ratio, laser cytometry, cells loaded with oleic acid. The gist of the method:
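Cells seeded at 5,000 per well were treated with compounds over a concentration series and loaded with oleic acid (400 uM, as added). Lipid droplet fluorescence (488 nm excitation, 500-530 nm channel) was read by laser-scanning cytometry and normalized to 20 uM Triacsin C.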

Experiment [16] deals with DNA repair nuclease/redox regulator APEX1 (Homo sapiens) (UniProt P27695). Put plainly: qHTS Validation Assay for Inhibitors of the Human Apurinic/apyrimidinic Endonuclease 1 (APE1) (AID 1705;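 also: TAMRA fluorescence gain over two minutes as APE1 cuts a quenched THF abasic duplex; % is scaled to controls: 0 for no effect and ±100 for the full control effect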). In outline:
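Activity read as rising fluorescence (598 nm emission, 525 nm excitation) from incision of a TAMRA/BHQ-2 duplex carrying a THF abasic site (50 nM). Compound and enzyme sat 15 min at RT before substrate start; signal change between first and third 60-s reads.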

Experiment [17] can be described thus: Counterscreen for APE1 Inhibitors: Fluorescent Dye Displacement Validation Assay (AID 1707).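 Also: plate controls were ThO with dsDNA and no compound for no effect and ThO without dsDNA for full effect.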 The gist of the method: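 Loss of Thiazole Orange fluorescence marks promiscuous DNA binders. The dye (250 nM) is mixed with 50 nM abasic-site dsDNA in pH7.5 Tris buffer containing MgCl2, then compounds are added and emission is read once.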

Structures are written as SMILES. Inconclusive results are not listed. Active and inactive are the calls of the source. Unless noted, calls follow the shape of the dose curve; as a rule, active = well fitted curve in the direction sought with a large enough effect; inconclusive = small, poorly fitted or top-dose-only effect, or another doubt; inactive = no such curve, though single readings can be large; an effect the other way counts as inactive or inconclusive.

Sequence of Muscarinic acetylcholine receptor M1 (Rattus norvegicus) (P08482 whole entry, looked up): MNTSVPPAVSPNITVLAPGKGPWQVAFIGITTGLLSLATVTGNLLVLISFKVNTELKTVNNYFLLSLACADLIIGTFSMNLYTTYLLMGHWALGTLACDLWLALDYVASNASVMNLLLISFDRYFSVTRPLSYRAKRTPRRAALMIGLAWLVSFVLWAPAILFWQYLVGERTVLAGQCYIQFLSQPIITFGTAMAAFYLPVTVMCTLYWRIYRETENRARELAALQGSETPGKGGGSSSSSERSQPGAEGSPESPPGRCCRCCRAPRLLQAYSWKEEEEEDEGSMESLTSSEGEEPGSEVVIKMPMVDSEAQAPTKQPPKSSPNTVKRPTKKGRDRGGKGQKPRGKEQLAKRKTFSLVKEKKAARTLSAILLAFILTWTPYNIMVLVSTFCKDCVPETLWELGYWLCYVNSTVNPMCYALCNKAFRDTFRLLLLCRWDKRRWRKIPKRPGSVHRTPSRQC
Sequence of 3',5'-cyclic-AMP phosphodiesterase 4B (Homo sapiens) (Q07343 whole entry, looked up): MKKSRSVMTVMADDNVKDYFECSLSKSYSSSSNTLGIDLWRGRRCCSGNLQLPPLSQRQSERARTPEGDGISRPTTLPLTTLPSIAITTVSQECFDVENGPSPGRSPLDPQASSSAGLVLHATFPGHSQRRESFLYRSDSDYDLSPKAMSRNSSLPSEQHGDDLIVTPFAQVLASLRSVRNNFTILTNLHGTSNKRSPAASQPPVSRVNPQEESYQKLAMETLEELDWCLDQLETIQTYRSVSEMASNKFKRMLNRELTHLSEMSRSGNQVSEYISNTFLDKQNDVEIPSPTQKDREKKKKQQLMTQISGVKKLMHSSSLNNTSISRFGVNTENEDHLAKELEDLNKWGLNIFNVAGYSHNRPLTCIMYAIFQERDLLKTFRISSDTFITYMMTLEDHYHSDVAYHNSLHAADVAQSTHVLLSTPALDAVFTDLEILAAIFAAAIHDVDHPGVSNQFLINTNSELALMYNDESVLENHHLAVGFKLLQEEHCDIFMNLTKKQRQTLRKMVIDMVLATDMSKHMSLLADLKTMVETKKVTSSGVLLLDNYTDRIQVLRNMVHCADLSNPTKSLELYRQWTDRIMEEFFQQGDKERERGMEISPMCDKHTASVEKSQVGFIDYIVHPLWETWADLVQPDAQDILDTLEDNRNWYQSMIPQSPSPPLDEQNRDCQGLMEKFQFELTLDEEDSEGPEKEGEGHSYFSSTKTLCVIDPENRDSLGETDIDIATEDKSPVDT
Sequence of DNA repair nuclease/redox regulator APEX1 (Homo sapiens) (P27695 whole entry, looked up): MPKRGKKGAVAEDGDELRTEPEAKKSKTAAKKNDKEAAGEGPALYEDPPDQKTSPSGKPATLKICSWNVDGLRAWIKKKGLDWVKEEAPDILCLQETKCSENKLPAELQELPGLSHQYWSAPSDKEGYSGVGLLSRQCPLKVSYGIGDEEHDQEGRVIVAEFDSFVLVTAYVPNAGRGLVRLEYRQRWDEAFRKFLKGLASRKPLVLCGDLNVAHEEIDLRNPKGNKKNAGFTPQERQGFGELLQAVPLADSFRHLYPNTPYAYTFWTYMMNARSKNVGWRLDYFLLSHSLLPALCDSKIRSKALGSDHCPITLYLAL
Sequence of Alpha-galactosidase A (Homo sapiens) (P06280 whole entry, looked up): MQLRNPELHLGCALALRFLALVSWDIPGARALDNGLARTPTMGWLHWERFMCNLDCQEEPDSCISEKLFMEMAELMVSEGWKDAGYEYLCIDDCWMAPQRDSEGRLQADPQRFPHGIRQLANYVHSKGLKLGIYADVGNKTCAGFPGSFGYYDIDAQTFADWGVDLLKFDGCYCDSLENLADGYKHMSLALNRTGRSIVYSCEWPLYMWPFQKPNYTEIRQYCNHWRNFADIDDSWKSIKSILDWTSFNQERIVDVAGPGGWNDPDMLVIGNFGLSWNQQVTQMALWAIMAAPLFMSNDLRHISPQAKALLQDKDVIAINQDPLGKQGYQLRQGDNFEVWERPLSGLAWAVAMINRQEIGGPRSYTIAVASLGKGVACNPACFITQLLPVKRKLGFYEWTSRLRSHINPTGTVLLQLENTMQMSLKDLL
Sequence of Cytochrome P450 3A4 (Homo sapiens) (P08684 whole entry, looked up): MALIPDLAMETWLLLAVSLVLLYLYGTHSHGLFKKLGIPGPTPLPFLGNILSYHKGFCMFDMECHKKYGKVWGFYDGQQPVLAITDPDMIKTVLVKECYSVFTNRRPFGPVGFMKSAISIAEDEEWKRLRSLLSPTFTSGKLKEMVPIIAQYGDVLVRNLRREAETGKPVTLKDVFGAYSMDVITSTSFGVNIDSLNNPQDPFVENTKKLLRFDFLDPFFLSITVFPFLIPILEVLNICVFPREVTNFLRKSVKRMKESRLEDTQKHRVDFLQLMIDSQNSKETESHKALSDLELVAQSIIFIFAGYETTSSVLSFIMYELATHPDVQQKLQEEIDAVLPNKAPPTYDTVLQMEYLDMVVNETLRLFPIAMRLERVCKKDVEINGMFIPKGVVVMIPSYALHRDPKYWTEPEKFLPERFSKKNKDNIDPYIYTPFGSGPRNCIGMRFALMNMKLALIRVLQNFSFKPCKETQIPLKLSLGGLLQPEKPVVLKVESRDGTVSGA
Sequence of Pyruvate kinase (Leishmania mexicana) (Q27686 2-499 E452W): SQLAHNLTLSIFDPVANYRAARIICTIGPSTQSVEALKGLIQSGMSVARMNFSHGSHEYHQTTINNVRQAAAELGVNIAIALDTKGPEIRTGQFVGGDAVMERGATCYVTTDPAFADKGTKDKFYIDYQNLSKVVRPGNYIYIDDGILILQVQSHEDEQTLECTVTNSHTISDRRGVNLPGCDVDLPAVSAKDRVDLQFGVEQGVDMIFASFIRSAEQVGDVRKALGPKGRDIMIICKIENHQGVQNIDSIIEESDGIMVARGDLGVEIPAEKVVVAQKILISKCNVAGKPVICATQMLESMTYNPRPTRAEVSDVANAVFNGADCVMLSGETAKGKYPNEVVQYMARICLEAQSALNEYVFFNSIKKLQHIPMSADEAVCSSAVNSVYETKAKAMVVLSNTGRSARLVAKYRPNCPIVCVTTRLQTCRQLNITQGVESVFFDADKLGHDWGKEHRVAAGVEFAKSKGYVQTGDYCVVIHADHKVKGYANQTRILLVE
Sequence of Pyruvate kinase PKM (Homo sapiens) (P14618 whole entry, looked up): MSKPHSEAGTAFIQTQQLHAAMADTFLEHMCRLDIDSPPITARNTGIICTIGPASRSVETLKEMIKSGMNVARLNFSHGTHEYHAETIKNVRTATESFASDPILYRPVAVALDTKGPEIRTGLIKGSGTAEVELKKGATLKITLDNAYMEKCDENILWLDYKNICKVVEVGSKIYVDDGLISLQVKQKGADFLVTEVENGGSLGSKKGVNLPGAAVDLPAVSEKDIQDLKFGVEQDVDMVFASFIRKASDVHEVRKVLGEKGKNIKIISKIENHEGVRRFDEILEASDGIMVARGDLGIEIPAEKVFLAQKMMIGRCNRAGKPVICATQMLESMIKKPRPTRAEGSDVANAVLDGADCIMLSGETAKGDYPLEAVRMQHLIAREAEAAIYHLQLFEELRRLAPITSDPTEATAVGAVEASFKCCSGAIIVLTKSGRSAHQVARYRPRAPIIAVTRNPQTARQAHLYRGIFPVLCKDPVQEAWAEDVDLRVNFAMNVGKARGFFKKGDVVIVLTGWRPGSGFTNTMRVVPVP

`S=C(Nc1ccccc1)Nc1nccs1`: the activity change, negative = inhibition in [1] is -16.9% (inactive); in experiment [2], 0.515% (inactive); in [15] (at 57.5 µM (top of the series)), -0.0683% (inactive). For the same compound, the activity, negative = inhibition in experiment [3] was 11.6% (inactive). The Potency in experiment [4] was > 46 µM (inactive); in experiment [5], > 46 µM (inactive); in experiment [8], 20 µM (active). The Potency entry in [6], in [7], in experiment [9], in [10], in experiment [12] and in experiment [16] was “inactive” throughout. The Potency result in [17] is “inactive”. Besides, the result in experiment [11], in experiment [13] and in experiment [14] was inactive. Moreover, the max response is -12.9% in experiment [15] (measured here: cell count channel max response) and -14.9% in [15] (measured here: lipid channel max response).

Source of the values: PubChem BioAssay (NCATS).
